Results filed as inconclusive are left out. Calls of active or inactive are those of the source. The calls were made as follows, unless noted: active = hit-call score of the fitted dose curve at least 0.9, where 1 is the maximum; inactive = score below 0.9.
How the values were obtained:
[1] = read-out: Monocyte Chemoattractant Protein-1 (MCP1), CCL2 (gene 6347); test: BSK_SAg_MCP1: BioMAP Diversity Plus: SAg Assay for Monocyte Chemoattractant Protein-1 (MCP1) Biomarker Activity (AID 2283090); conditions: primary human HUVEC with PBMC; actives raise or lower the signal
In short: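 MCP-1 levels in the endothelial–PBMC SAg co-culture were quantified by ELISA at 24 h post-dosing; both increases and decreases versus DMSO scored. Cytotoxicity monitored by SRB total protein in parallel cultures.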

[2] = read-out: E-selectin (Homo sapiens) (UniProt P16581); test: BSK_SAg_Eselectin: BioMAP Diversity Plus: SAg Assay for Eselectin Biomarker Activity (AID 2283091); conditions: primary human HUVEC with PBMC; actives raise or lower the signal
In short: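 Cell-surface E-selectin is read by ELISA at 24 h in the SAg co-culture of HUVEC and PBMC. Curves are fitted in both directions relative to DMSO. Parallel SRB total-protein staining tracks overt toxicity.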

[3] = read-out: Monokine induced gamma interferon (MIG), CXCL9 (gene 4283); test: BSK_SAg_MIG: BioMAP Diversity Plus: SAg Assay for Monokine induced gamma interferon (MIG) Biomarker Activity (AID 2283092); conditions: primary human HUVEC with PBMC; actives raise or lower the signal
In short: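 ELISA readout of MIG/CXCL9; primary human umbilical vein endothelial cells co-cultured with peripheral blood mononuclear cells; 24 h post-dose; gain/loss fit vs DMSO baseline.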

[4] = BSK_SAg_PBMCCytotoxicity: PBMC Cytotoxicity Assessment in the BioMAP Diversity Plus: SAg Assay (AID 2283093); conditions: primary human HUVEC with PBMC;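 also: PBMC viability measured as Alamar Blue reduction fluorescence at 546/580 nm; fitted both ways against DMSO so a hit may be loss or gain of signal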;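 as to AC50: PBMC superantigen activated with SEB plus TSST-1 one hour after compound addition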
In short: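 Compound added to 75,000 PBMC/well for 1 h; SEB and TSST-1 then added at 20 ng/mL final each; 90 h incubation; Alamar Blue 6 h; read 546/580 nm ex/em. Activity fitted bidirectionally relative to DMSO baseline.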

[5] = read-out: Interleukin-8 (IL8), CXCL8 (gene 3576); test: BSK_SAg_IL8: BioMAP Diversity Plus: SAg Assay for Interleukin-8 (IL8) Biomarker Activity (AID 2283094); conditions: primary human HUVEC with PBMC; actives raise or lower the signal
In short: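 Human umbilical vein endothelial cells co-cultured with PBMC, stimulated with superantigen; IL-8 measured by ELISA 24 h after chemical dosing. Bidirectional fitting versus DMSO; SRB staining in parallel cultures tracks cytotoxicity.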

[6] = BSK_SAg_Proliferation: Cell Proliferation Assessment in the BioMAP Diversity Plus: SAg Assay (AID 2283095); conditions: primary human HUVEC with PBMC
In short: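 Human umbilical vein endothelial cells co-cultured with PBMC; sulforhodamine B total-protein staining (0.1% SRB after 10% TCA fixation, absorbance 560 nm) at 96 h in sub-confluent culture. Fitted bidirectionally against DMSO.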

[7] = BSK_SAg_SRB: Viability Assessment in the BioMAP Diversity Plus: SAg Assay (AID 2283096); conditions: primary human HUVEC with PBMC;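 also: cells read one day after compound addition; hits may be either gain or loss of signal compared with DMSO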
In short: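 Total protein by sulforhodamine B staining, 24 h after dosing, in HUVEC–PBMC co-culture; DMSO-referenced bidirectional fitting.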

[8] = molecular target: human CYP1A1, CYP1A1 (gene 1543) (UniProt P04798); test: NVS_ADME_hCYP1A1: NovaScreen (NVS) CYP450-related Enzyme Activity (ADME) Assay for human CYP1A1 (AID 2283100; active = hit-call score of the fitted dose curve at least 0.9, where 1 is the maximum)
In short: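 Chemicals were first tested in duplicate at 10 uM, and those passing a 30% inhibition threshold were rerun as concentration series topping at 20 uM. Fluorescence read-out of recombinant enzyme turnover after 1 h, relative to acetonitrile.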

[9] = molecular target: human CYP2B6, CYP2B6 (gene 1555) (UniProt P20813); test: NVS_ADME_hCYP2B6: NovaScreen (NVS) CYP450-related Enzyme Activity (ADME) Assay for human CYP2B6 (AID 2283101; active = hit-call score of the fitted dose curve at least 0.9, where 1 is the maximum)
In short: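 Fluorescence-based enzyme activity of recombinant human CYP2B6, measured 1 h post-dose against acetonitrile vehicle baseline. Screened at a single concentration of 10 uM in duplicate before concentration-response follow-up.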

[10] = molecular target: human CYP1A2, CYP1A2 (gene 1544) (UniProt P05177); test: NVS_ADME_hCYP1A2: NovaScreen (NVS) CYP450-related Enzyme Activity (ADME) Assay for human CYP1A2 (AID 2283102; active = hit-call score of the fitted dose curve at least 0.9, where 1 is the maximum;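 also: potency for inhibition since loss of fluorescence marks reduced CYP1A2 activity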)
In short: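 Enzyme activity of insect-cell-expressed human CYP1A2 measured by fluorescence 0.5 h after compound addition, relative to acetonitrile. Compounds first tested in duplicate at 10 uM, actives followed up in concentration series.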

[11] = molecular target: human CYP2C8, CYP2C8 (gene 1558) (UniProt P10632); test: NVS_ADME_hCYP2C8: NovaScreen (NVS) CYP450-related Enzyme Activity (ADME) Assay for human CYP2C8 (AID 2283104)
In short: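 Recombinant human CYP2C8 with fluorogenic substrate, 0.5 h, fluorescence intensity; signal loss fitted versus acetonitrile. Screened in duplicate at 10 uM, then actives run in concentration-response up to 20 uM.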

[12] = molecular target: human CYP2J2, CYP2J2 (gene 1573) (UniProt P51589); test: NVS_ADME_hCYP2J2: NovaScreen (NVS) CYP450-related Enzyme Activity (ADME) Assay for human CYP2J2 (AID 2283106; active = hit-call score of the fitted dose curve at least 0.9, where 1 is the maximum)
In short: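 Cell-free assay of recombinant CYP2J2 with a fluorogenic substrate, read 1 h after dosing; loss of signal versus acetonitrile. Primary screen at 10 uM in duplicate, then concentration-response up to 20 uM for chemicals passing threshold (e.g., 30% inhibition).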

[13] = molecular target: human CYP2D6, CYP2D6 (gene 1565) (UniProt P10635); test: NVS_ADME_hCYP2D6: NovaScreen (NVS) CYP450-related Enzyme Activity (ADME) Assay for human CYP2D6 (AID 2283107; active = hit-call score of the fitted dose curve at least 0.9, where 1 is the maximum)
In short: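 Fluorescence readout of recombinant CYP2D6 (insect-cell derived) activity after 1 h incubation with test chemical. Acetonitrile served as baseline, loss-of-signal direction. Single-concentration duplicate screening at 10 uM preceded concentration-response retesting.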

[14] = molecular target: human CYP2C9, CYP2C9 (gene 1559) (UniProt P11712); test: NVS_ADME_hCYP2C9: NovaScreen (NVS) CYP450-related Enzyme Activity (ADME) Assay for human CYP2C9 (AID 2283108; active = hit-call score of the fitted dose curve at least 0.9, where 1 is the maximum)
In short: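 Fluorescence readout of CYP2C9 activity (SF9-expressed human enzyme) at 0.75 h. The primary screen used 10 uM in duplicate, with concentration-response follow-up for actives; acetonitrile was the negative control.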

[15] = molecular target: Cytochrome P450 2C19 (Homo sapiens) (UniProt P33261); test: NVS_ADME_hCYP2C19: NovaScreen (NVS) CYP450-related Enzyme Activity (ADME) Assay for human CYP2C19 (AID 2283113; active = hit-call score of the fitted dose curve at least 0.9, where 1 is the maximum;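 also: potency for inhibition seen as loss of fluorescent signal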)
In short: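 Compounds first screened in duplicate at 10 uM, then confirmed in concentration series. Insect-cell-expressed human CYP2C19 turned over a fluorogenic substrate, and fluorescence was read after 1 h. Inhibition taken as signal loss relative to acetonitrile.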

[16] = molecular target: rat CYP2A1, Cyp2a1 (gene 24894) (UniProt P11711); test: NVS_ADME_rCYP2A1: NovaScreen (NVS) CYP450-related Enzyme Activity (ADME) Assay for rat CYP2A1 (AID 2283114)
In short: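 Recombinant rat CYP2A1, cell-free, fluorogenic substrate turnover read by fluorescence intensity 0.75 h after dosing. Primary screen at 10 uM in duplicate; actives rerun as concentration-response up to 20 uM; loss of signal versus acetonitrile control.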

Measured: AC50

E-selectin (Homo sapiens), sequence (P16581 whole entry, looked up): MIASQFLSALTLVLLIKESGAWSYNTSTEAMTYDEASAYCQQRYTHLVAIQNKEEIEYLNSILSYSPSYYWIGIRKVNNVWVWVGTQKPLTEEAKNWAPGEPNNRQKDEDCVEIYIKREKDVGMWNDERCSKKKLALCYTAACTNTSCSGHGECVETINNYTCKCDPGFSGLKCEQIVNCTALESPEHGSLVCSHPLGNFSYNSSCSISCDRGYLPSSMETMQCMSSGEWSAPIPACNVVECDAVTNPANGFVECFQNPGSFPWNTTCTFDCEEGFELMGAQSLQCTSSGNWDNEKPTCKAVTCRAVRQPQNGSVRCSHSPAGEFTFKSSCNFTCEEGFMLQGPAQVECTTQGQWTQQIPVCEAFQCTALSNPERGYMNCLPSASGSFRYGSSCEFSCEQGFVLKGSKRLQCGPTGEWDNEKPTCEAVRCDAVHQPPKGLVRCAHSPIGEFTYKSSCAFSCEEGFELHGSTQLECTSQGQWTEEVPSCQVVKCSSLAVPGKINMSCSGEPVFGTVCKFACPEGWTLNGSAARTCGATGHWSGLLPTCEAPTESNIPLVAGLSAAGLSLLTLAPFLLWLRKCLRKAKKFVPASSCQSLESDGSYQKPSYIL
human CYP2D6, CYP2D6 (gene 1565), sequence (P10635 whole entry, looked up): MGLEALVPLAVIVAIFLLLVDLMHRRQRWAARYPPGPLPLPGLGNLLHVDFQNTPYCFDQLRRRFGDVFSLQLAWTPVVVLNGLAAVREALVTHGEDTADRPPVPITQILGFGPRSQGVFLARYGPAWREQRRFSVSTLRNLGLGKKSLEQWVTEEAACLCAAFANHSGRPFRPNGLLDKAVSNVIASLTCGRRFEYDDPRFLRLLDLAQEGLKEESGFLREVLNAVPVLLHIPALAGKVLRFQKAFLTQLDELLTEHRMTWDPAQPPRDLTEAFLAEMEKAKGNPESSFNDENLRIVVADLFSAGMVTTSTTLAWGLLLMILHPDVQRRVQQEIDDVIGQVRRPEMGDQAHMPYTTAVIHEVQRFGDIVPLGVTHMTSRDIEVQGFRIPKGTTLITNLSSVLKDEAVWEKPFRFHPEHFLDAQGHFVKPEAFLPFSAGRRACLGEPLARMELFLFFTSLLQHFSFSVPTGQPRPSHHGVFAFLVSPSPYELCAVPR
human CYP1A1, CYP1A1 (gene 1543), sequence (P04798 whole entry, looked up): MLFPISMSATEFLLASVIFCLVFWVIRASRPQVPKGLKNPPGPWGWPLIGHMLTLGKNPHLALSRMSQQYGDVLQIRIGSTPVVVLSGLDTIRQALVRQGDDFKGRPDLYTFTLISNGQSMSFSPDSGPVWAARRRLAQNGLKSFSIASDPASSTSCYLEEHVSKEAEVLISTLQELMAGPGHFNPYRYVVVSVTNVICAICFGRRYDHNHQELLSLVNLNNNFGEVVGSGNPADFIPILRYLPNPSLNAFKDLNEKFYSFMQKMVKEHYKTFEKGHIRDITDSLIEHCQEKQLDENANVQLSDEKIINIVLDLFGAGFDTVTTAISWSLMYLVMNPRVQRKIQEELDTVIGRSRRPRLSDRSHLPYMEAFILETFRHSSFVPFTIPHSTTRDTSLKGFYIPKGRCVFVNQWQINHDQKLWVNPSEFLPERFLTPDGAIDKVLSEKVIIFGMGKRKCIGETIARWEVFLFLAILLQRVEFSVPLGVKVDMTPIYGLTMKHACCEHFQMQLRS
human CYP2J2, CYP2J2 (gene 1573), sequence (P51589 whole entry, looked up): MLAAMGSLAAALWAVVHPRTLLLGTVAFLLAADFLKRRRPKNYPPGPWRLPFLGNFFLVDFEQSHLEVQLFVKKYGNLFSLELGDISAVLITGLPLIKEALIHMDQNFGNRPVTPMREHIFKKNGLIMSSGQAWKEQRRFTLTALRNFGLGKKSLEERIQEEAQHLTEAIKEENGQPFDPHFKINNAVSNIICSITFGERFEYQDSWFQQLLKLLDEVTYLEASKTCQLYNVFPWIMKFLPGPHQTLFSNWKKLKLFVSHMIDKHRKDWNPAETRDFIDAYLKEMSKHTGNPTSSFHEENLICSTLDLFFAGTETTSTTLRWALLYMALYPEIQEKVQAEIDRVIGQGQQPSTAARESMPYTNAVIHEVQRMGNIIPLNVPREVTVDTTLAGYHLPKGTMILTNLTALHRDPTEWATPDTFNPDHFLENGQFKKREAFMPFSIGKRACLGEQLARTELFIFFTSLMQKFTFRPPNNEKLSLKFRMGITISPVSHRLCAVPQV
human CYP2C9, CYP2C9 (gene 1559), sequence (P11712 whole entry, looked up): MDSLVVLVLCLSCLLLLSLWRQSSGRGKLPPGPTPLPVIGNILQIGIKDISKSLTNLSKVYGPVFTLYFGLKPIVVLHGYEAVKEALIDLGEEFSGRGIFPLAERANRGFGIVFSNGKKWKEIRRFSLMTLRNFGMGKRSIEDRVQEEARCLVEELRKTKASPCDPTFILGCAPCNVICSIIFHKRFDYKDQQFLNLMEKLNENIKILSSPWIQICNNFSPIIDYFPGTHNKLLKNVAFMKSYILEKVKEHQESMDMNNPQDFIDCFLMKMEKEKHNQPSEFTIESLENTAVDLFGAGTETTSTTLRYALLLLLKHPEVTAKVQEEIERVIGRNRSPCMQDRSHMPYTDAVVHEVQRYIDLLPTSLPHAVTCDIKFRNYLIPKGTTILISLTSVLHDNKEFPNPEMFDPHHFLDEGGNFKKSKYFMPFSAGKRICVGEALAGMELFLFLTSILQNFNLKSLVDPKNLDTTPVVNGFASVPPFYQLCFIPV
human CYP2B6, CYP2B6 (gene 1555), sequence (P20813 whole entry, looked up): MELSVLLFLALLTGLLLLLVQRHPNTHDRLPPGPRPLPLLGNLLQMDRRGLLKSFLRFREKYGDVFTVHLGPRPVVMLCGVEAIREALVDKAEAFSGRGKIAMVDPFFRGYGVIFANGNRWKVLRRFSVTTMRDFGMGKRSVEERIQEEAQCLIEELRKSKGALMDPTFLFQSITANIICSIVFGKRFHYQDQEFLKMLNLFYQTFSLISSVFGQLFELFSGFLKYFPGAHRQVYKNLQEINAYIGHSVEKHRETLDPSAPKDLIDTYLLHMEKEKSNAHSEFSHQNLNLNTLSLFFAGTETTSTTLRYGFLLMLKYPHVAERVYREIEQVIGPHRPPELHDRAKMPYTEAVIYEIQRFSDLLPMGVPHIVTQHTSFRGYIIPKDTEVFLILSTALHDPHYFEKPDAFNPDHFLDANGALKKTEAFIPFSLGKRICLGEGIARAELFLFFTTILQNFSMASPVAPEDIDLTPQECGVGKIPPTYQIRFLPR
human CYP1A2, CYP1A2 (gene 1544), sequence (P05177 whole entry, looked up): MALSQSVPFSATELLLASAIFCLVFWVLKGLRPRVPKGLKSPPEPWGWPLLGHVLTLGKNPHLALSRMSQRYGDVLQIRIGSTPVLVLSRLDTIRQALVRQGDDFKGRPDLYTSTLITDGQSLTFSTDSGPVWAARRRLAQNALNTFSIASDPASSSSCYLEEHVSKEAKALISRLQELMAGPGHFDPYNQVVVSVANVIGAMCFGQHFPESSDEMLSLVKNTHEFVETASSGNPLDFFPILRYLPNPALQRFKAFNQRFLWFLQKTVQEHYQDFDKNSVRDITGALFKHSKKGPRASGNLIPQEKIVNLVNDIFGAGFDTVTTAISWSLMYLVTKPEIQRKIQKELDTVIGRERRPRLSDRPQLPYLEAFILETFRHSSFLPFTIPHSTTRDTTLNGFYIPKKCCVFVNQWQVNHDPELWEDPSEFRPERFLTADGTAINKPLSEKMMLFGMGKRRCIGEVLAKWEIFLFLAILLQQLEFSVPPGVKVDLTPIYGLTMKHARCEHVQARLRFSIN
rat CYP2A1, Cyp2a1 (gene 24894), sequence (P11711 whole entry, looked up): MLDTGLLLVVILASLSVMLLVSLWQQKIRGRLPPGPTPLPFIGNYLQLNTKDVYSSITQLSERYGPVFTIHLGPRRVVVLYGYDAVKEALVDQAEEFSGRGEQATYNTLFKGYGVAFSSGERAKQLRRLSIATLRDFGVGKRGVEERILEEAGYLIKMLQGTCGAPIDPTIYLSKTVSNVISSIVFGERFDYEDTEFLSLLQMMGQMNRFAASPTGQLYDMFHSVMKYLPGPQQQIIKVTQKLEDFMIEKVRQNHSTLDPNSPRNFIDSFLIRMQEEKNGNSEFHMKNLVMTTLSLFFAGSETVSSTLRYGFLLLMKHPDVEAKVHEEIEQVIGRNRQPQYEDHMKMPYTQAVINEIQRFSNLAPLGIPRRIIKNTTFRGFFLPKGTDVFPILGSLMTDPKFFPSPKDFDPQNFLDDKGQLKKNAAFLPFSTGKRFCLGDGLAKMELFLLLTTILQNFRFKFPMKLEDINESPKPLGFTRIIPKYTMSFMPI
human CYP2C8, CYP2C8 (gene 1558), sequence (P10632 whole entry, looked up): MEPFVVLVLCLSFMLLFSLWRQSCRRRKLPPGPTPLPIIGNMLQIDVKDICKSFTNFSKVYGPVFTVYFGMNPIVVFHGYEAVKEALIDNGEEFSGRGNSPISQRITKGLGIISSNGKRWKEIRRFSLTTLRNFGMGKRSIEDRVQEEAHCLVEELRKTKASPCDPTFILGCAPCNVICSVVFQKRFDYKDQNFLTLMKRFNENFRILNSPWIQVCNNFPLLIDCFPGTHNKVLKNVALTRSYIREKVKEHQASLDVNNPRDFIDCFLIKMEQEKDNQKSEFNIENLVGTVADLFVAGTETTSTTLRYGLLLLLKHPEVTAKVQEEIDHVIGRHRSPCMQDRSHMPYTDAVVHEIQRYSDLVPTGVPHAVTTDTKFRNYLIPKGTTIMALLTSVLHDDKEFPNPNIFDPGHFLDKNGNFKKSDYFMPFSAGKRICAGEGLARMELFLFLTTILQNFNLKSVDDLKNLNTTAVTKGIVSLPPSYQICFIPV

CS(=O)(=O)c1ccc(C(=O)C2C(=O)CCCC2=O)c([N+](=O)[O-])c1
inactive: [1] | [2] | [3] | [4] | [5] | [6] | [7]

COP(=S)(OC)SCn1nnc2ccccc2c1=O
active: [2] 10.4 µM | [6] 30.2 µM | [8] 363 nM | [9] 302 nM | [10] 2.79 µM | [11] 6.73 µM | [12] 1.87 µM | [13] 4.19 µM | [14] 5.2 µM | [15] 257 nM | [16] 3.24 µM
inactive: [1] | [3] | [4] | [5] | [7]

CC(C)N1C(=O)c2ccccc2NS1(=O)=O
inactive: [1] | [2] | [3] | [4] | [5] | [6] | [7]

Cc1cc(C)nc(Nc2ccccc2)n1
active: [2] 20 µM | [4] 7.57 µM | [5] 13.8 µM
inactive: [1] | [3] | [6] | [7]

N#Cc1c(Cl)cccc1Cl
inactive: [1] | [2] | [3] | [4] | [5] | [6] | [7]

C=C(C)CN(CC)c1c([N+](=O)[O-])cc(C(F)(F)F)cc1[N+](=O)[O-]
inactive: [1] | [3] | [5]
active: [2] 33.7 µM | [4] 30.8 µM | [6] 28.8 µM | [7] 15.2 µM

Cc1cnc(C2=NC(C)(C(C)C)C(=O)N2)c(C(=O)O)c1 (centres undefined)
inactive: [1] | [2] | [3] | [4] | [5] | [6] | [7]

CCNP(=S)(OC)O/C(C)=C/C(=O)OC(C)C (centres undefined)
active: [8] 2430 nM | [9] 723 nM | [10] 5.76 µM | [12] 1.33 µM | [13] 7.62 µM | [14] 1.79 µM | [15] 107 nM
inactive: [1] | [2] | [3] | [4] | [5] | [6] | [7]

CCOc1nc(F)cc2nc(S(=O)(=O)Nc3c(Cl)cccc3Cl)nn12
inactive: [1] | [2] | [3] | [4] | [5] | [6] | [7]
